SW480 rerep: inducers of DNA re-replication in SW480 colon cancer cells; Potency, µM (titrated, usually from 46.1 µM), inactives show at the highest dose re-replication activation, usual class: activators; SW480 DNA re-replication, Hoechst DNA content imaging, 48 h; hit rate 1.8% among 340,000; AID 624297; further: potency means the concentration at half of the fitted maximal effect; % of control where 0% means no effect; nearly all actives have a fitted effect of over 55% in size
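Hoechst fluorescence of nuclei (405 nm excitation, 500-530 nm emission) measured by plate-scanning imager after 48 hr compound exposure at 37 C; re-replication scored as increased number of nuclei with elevated intensity.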
IL1B secr inh: inflammasome signaling inhibition, IL-1 beta readout | hit rate 4.7% among 360,000 | activity change, % at 57.5 µM | THP-1 LPS/ATP IL-1B secretion, AlphaLISA, 16 h; active compounds read low | AID 743279; in the data active means activity change below about -50%; inconclusive means mostly about -30% to -49%; further: on the % scale 0 is the no-effect control and ±100 the full control effect
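THP-1 cells pretreated 1 hr with compounds (up to 57.5 uM final), then stimulated with LPS (250 ng/mL final) plus ATP (1.25 mM final); secreted IL-1B measured by AlphaLISA after 16 hr, decreased signal indicating inhibition.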
MCF10A rereplic: induces DNA re-replication in MCF 10a normal breast cells | MCF 10A DNA re-replication, Hoechst nuclear intensity, 48 h | Potency, µM (top dose mostly 46.1 µM), for the others: at the top dose activity, positive = re-replication, actives largely listed as activators | hit rate 2.9% among 350,000 | AID 624296; further: potency means the concentration at half of the fitted maximal effect; % of control where 0% means no effect; nearly all actives have a fitted effect of over 50% in size
ATXN viability: viability counter-screen for ATXN expression inhibitors | Potency, µM (series often up to 56.7 µM), hits mostly cytotoxic | hit rate 0.49% among 400,000 | S2 cells (HEK-293 line with an ATXN2-luciferase reporter) viability, CellTiter-Fluor protease fluorescence, 24 h | AID 651635; further: potency means the concentration at half of the fitted maximal effect; nearly all actives have a fitted effect of over 40% in size
PINK1 modulator: PINK1 expression modulation | PINK1 immunofluorescence, high-content cytometry, 24 h | Potency, µM (series often up to 76.6 µM), for the others: at the top dose activation (PINK1 increase), actives largely listed as activators | hit rate 0.2% among 410,000 | AID 624263; active means well fitted activation curve with a large enough effect; inconclusive means small, poorly fitted or top-dose-only effect; cell line not stated here; further: potency means the concentration at half of the fitted maximal effect; % of control where 0% means no effect; nearly all actives have a fitted effect of over 65% in size
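Fluorescence from anti-PINK1 antibody, together with nuclear and cell stains, was scanned on a laser-scanning cytometer. Before staining, stable-line cells were incubated 24 hours with compounds at 5 concentrations; primary antibody 12 h at 10 degrees C.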
ATXN2 expr inh: reduces ATXN2 reporter expression in HEK-293 cells; HEK-293 ATXN2-luciferase reporter, luminescence, 24 h; Potency, µM (top dose mostly 57 µM), inactives show at the top dose activity change, negative = inhibition, most hits filed as inhibitors; hit rate 0.72% among 360,000; further: potency means the concentration at half of the fitted maximal effect; on the % scale 0 is the no-effect control and ±100 the full control effect; nearly all actives have a fitted effect of over 55% in size
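qHTS (up to 57 uM final) was run with 24 h compound exposure of reporter cells at 37 °C. Each well was multiplexed: SteadyGlo luminescence measured ATXN2-luciferase expression after a fluorogenic Gly-Phe-AFC viability readout (25 uM final).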
EBOV S4 ratio: Ebola virus entry blockers, screen 4 ratio channel; shares compounds with ATXN2 expr inh; Ebola pseudovirus entry assay, ratio channel; AC50, µM; hit rate 79% among 170; calls by dose curve
EBOV entry S4 bl: Ebola virus entry blockers, screen 4 blue channel | shares compounds with ATXN2 expr inh | Ebola virus entry assay, blue channel fluorescence ratio; Channel: blue | calls only | 170 tested, under 10 active; call rule not given here
EBOV entry S4 grn: Ebola entry inhibition, green channel, screen 4; AID 1117316; Ebola virus entry reporter assay, green fluorescence channel; Channel: green; calls only; 170 tested, under 10 active; shares compounds with ATXN2 expr inh; call rule not given here
Starred values were filed as active, the others as inactive; ! = a repeat was not active; [ ] = dose if it differs, or a comment. Not all results are given here. Unless noted, the call rests on the fitted dose curve; in most records, active means well fitted curve in the direction sought with a large enough effect; inconclusive means small, poorly fitted or top-dose-only effect, or another doubt; inactive means no such curve, though single readings can be large; an effect the other way counts as inactive or inconclusive.

What do the screens show for `O=C1C[C@@H]2OCC=C3CN4CC[C@]56c7ccccc7N1[C@@H]5[C@@H]2[C@H]3C[C@H]46` (tested in a mixture with another compound)?
SW480 rerep: -8%

What do the screens show for `COC(=O)C1=C(c2ccc(-c3ccccc3)c(F)c2)C[C@@H]2CC[C@H]1N2C(=O)NCC1CC1`?
SW480 rerep: inconclusive; IL1B secr inh: -27; MCF10A rereplic: inconclusive; ATXN viability: inconclusive; PINK1 modulator: inconclusive; ATXN2 expr inh: inconclusive

How did CCN1C[C@]2(COC)CC[C@H](O)[C@@]34[C@@H]5C[C@H]6[C@@H](OC)[C@H]5[C@](O)(C[C@@H]6OC)[C@@](O)([C@@H](OC)[C@H]23)[C@@H]14 do in these assays?
ATXN viability: inactive

Results for CC[C@H](CO)NC(=O)[C@H]1C=C2c3cccc4[nH]cc(c34)C[C@@H]2N(C)C1 ?
ATXN viability: inactive

What do the screens show for `CC(CNC1CCCCC1)OC(=O)c1ccccc1` (stereo not given)?
SW480 rerep: 1%; IL1B secr inh: -13; MCF10A rereplic: -32%; ATXN viability: inactive; PINK1 modulator: 0%; ATXN2 expr inh: -2%; EBOV S4 ratio: inactive; EBOV entry S4 bl: inactive; EBOV entry S4 grn: inactive

Results for CCCSc1cc(OC)c(CCN)cc1OC ?
ATXN viability: inactive

How did CCCSP(=O)(OCC)SCCC do in these assays?
ATXN viability: inactive; ATXN2 expr inh: -3%[116 µM]

Results for CCN(CC(=O)Nc1ccccc1C(F)(F)F)C(=O)Cn1c(=O)cnc2ccccc21 ?
SW480 rerep: -160%; IL1B secr inh: 14; MCF10A rereplic: -17%; ATXN viability: inactive; PINK1 modulator: 1%; ATXN2 expr inh: -9%

How did Cc1nc2ccccc2c(=O)n1-c1ccccc1[N+](=O)[O-] do in these assays?
SW480 rerep: -4%; IL1B secr inh: -11; MCF10A rereplic: -3%; ATXN viability: inactive; PINK1 modulator: 2%

How did COCCOC(=O)c1c(N)n(Cc2ccco2)c2nc3ccccc3nc12 do in these assays?
SW480 rerep: 0%; IL1B secr inh: 11; MCF10A rereplic: -2%; PINK1 modulator: 2%; ATXN2 expr inh: -14%

Results for CCOc1ccc(S(=O)(=O)Nc2cccc(C(=O)N3CCN(c4ccccn4)CC3)c2)cc1 ?
IL1B secr inh: 21; ATXN viability: inconclusive; PINK1 modulator: -1%

What do the screens show for `Cc1ccc(-c2cc(-c3ccccc3)cc(-c3ccccc3)[n+]2-c2ccc(C(=O)O)cc2)cc1`?
SW480 rerep: inconclusive; IL1B secr inh: 16; MCF10A rereplic: 0%; ATXN viability: inactive; PINK1 modulator: 0%; ATXN2 expr inh: 5%

How did Cc1cc2oc(=O)cc(-c3ccccc3)c2c(C)c1-c1ccc(CO)cc1 do in these assays?
SW480 rerep: 1%; IL1B secr inh: 14; MCF10A rereplic: inconclusive; ATXN viability: inconclusive; PINK1 modulator: 0%; ATXN2 expr inh: -14%

Results for C[C@H]1C/C=C/[C@H]2[C@H](O)[C@H](C)[C@@](C)(O)[C@H]3[C@H](Cc4ccccc4)NC(=O)[C@]32[C@H](O)/C=C/[C@](C)(O)C1 ?
SW480 rerep: inconclusive; IL1B secr inh: -20; MCF10A rereplic: inconclusive; ATXN viability: inactive; PINK1 modulator: 4%; ATXN2 expr inh: -9%

Results for COc1ccc(CCNc2oc(-c3ccc(OC)c(OC)c3)nc2P(=O)(OC)OC)cc1OC ?
SW480 rerep: 1%; IL1B secr inh: -1; MCF10A rereplic: 4%; ATXN viability: inconclusive; PINK1 modulator: 0%; ATXN2 expr inh: -6%

What do the screens show for `Cc1ccc(CN2C3CCCC2CC(NC(=O)c2ccc(C)cc2)C3)cc1` (stereo not given)?
SW480 rerep: -1%; IL1B secr inh: -12; MCF10A rereplic: inconclusive; ATXN viability: inactive; PINK1 modulator: 0%

Results for CCN1C(=O)/C(=C/c2ccc3c(c2)CCN3CCCCl)C(=O)NC1=S ?
SW480 rerep: -6%; IL1B secr inh: -19; MCF10A rereplic: -2%; ATXN viability: inconclusive; PINK1 modulator: 0%; ATXN2 expr inh: 4%

Results for COc1cccc2c1C(=O)c1c(O)c3c(c(O)c1C2=O)C[C@@](O)(C(C)=O)C[C@@H]3O[C@H]1C[C@H](N)[C@H](O)[C@H](C)O1 ?
SW480 rerep: -4%; IL1B secr inh: -110*; MCF10A rereplic: 13%; ATXN viability: inconclusive; PINK1 modulator: 0%; ATXN2 expr inh: 10µM*!; EBOV S4 ratio: 2.4µM*; EBOV entry S4 bl: inactive; EBOV entry S4 grn: inactive

Results for CCOC(=O)[C@]12Cc3cc(Cl)ccc3[C@H]1N(C)C(=O)c1cc(OC)ccc12 ?
ATXN viability: inconclusive; PINK1 modulator: -1%; ATXN2 expr inh: inconclusive

What do the screens show for `COc1cc(-c2nc3ccc(Cl)cn3c2Nc2ccc3c(c2)OCCO3)ccc1O`?
ATXN viability: inconclusive; PINK1 modulator: 0%; ATXN2 expr inh: -10%

What do the screens show for `CCOP(=O)(OCC)C(NC(=O)c1cccc2ccccc12)C(Cl)(Cl)Cl` (stereo not given)?
SW480 rerep: 8%; IL1B secr inh: inactive; MCF10A rereplic: inconclusive; ATXN viability: inactive; PINK1 modulator: -3%; ATXN2 expr inh: 5%

What do the screens show for `S=C1Nc2ccccc2Sc2ccccc21`?
SW480 rerep: -13%; IL1B secr inh: 14; MCF10A rereplic: inconclusive; ATXN viability: inactive; PINK1 modulator: 3%; ATXN2 expr inh: -1%

What do the screens show for `O=[N+]([O-])c1ccc(O)c([N+](=O)[O-])c1`?
SW480 rerep: -87%; IL1B secr inh: 43; MCF10A rereplic: 1%; ATXN viability: inactive; PINK1 modulator: -1%; ATXN2 expr inh: 6%

Results for OC(CNCc1ccccc1)c1ccc(Cl)cc1 (stereo not given) ?
SW480 rerep: -7%; IL1B secr inh: -23; MCF10A rereplic: 4%; ATXN viability: inactive; PINK1 modulator: 5%; ATXN2 expr inh: -11%

How did CC(C)CN1CCC2(CC1)CCN(C(=O)Oc1ccccc1)CC2 do in these assays?
PINK1 modulator: 0%

Results for Fc1ccc(CNCCc2ccccc2)cc1 ?
SW480 rerep: 1%; IL1B secr inh: -20; MCF10A rereplic: 0%; ATXN viability: inactive; PINK1 modulator: -1%; ATXN2 expr inh: -13%[11.3 µM]

Results for CCS(=O)CCSP(=O)(OC)OC (stereo not given) ?
PINK1 modulator: -1%

How did C[C@H]1CNC(=O)c2c(C(=O)Nc3cccc(Cl)c3)ncn21 do in these assays?
IL1B secr inh: 0; ATXN viability: inactive; PINK1 modulator: 2%; ATXN2 expr inh: 5%

Source: PubChem BioAssay
